From PubChem BioAssay
BAZ2B block: blocks human BAZ2B | AlphaScreen BAZ2B-H3K14Ac peptide displacement | Q9UIF8 | AID 504333 | Potency, µM (highest dose often 114 µM), inactives show top-dose activity change, negative = inhibition, hits mostly inhibitors | hit rate 4.4% among 360,000; note: potency is the fitted concentration of half-maximal effect; % is set by controls: 0 for no effect and ±100 for the full control effect; nearly all actives have a fitted effect of over 60% in size
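AlphaScreen displacement of biotin-H3(5-23)K14Ac peptide (50 nM final) from BAZ2B (50 nM final) in PBS pH 7.4, 0.01% Tween-20; complex preformed 30 min RT, then compounds (top 110 uM) 30 min RT, beads 20 min dark.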
Sfp inh: Sfp phosphopantetheinyl transferase inhibition; Biochemical Sfp PPTase activity, qHTS; Potency, µM, for the others: largest response in the series, negative = inhibition, actives largely listed as inhibitors; hit rate 3.5% among 310,000;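 note: the enzyme is Sfp with the accession as filed and its product quenches rhodamine fluorescence; potency is the fitted concentration of half-maximal effect; 0% = enzyme reaction without inhibitor and -100% = no enzyme wells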
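Sfp 15 nM + cpd, 15 min RT; start w/ rhodamine-CoA 5 uM, BHQ-2-YbbR 12.5 uM (final); 50 mM Hepes pH 7.6, 10 mM MgCl2, 0.01% NP-40, 0.01% BSA; read 525/598 nm at 0 and 30 min.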
JMJD2A Tudor inh: blocks the human JMJD2A Tudor domain | AlphaScreen JMJD2A-Tudor / H3K4me3 peptide binding | Potency, µM (top dose mostly 114 µM), for inactives: top-dose activity change, negative = inhibition, hits mostly inhibitors | hit rate 4.4% among 390,000; note: potency is the fitted concentration of half-maximal effect; % is set by controls: 0 for no effect and ±100 for the full control effect; nearly all actives have a fitted effect of over 50% in size
ALOX12 inh: blocks human arachidonate 12S-lipoxygenase; P18054; hit rate 1.1% among 580,000; Potency, µM (series often up to 108 µM), for inactives: at the top dose activity change, negative = inhibition, most hits filed as inhibitors; purified 12hLO, xylenol orange hydroperoxide absorbance; note: potency is the fitted concentration of half-maximal effect; % is set by controls: 0 for no effect and ±100 for the full control effect
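Purified human 12hLO (150 nM final) in 25 mM Hepes, 0.01% Triton X-100, pH 7.0 was preincubated 15 min at room temperature with compound. Then 40 uM arachidonic acid was added, 30 min. Hydroperoxide was read by Fe-XO absorbance ratio 573/405 nm.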
HP1b chromo inh: HP1-beta chromodomain-methylated histone interaction inhibition; P83916; AlphaScreen HP1-beta / biotin-H3K9me3 peptide binding; Potency, µM (doses to about 114 µM), inactives show at the highest dose activity change, negative = inhibition, hits mostly inhibitors; hit rate 0.56% among 390,000; AID 540317; note: potency is the fitted concentration of half-maximal effect; nearly all actives have a fitted effect of over 70% in size
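HP1-beta protein (50 nM final) preincubated 30 min at room temperature with biotinylated H3(1-18)K9me3 peptide (50 nM) in PBS pH 7.4, 0.01% Tween-20, then compound added for 30 min. AlphaScreen streptavidin donor/nickel chelate acceptor beads (10 ug/mL final), 30 min dark, luminescence read.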
G9a block: G9a (human) methyltransferase inhibition; Q96KQ7; G9a H3K9 monomethylation, AlphaScreen, 2 h; Potency, µM (series often up to 102 µM), for inactives: at the top dose activity, negative = inhibition, actives largely listed as inhibitors; hit rate 8.8% among 350,000; AID 504332; note: potency is the fitted concentration of half-maximal effect; % is set by controls: 0 for no effect and ±100 for the full control effect; nearly all actives have a fitted effect of over 75% in size
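G9a (20 nM) preincubated 15 min RT with compounds, then 500 nM biotinylated H3K9 peptide and 20 uM SAM added; 2 h RT reaction. Monomethyl-H3K9 product detected by AlphaScreen with anti-H3K9me1 antibody, streptavidin donor and anti-rabbit IgG acceptor beads.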
JMJD2E inh-1: blocks human JMJD2E demethylase activity; shares compounds with BAZ2B block; JMJD2E demethylase, FDH-coupled NADH fluorescence; Potency, µM (highest dose often 57 µM), for the others: at the top dose activity, negative = inhibition, usual class: inhibitors; hit rate 89% among 130; AID 493212
JMJD2E inh-2: confirmation of inhibitors of human JMJD2E demethylase. shares compounds with JMJD2A Tudor inh. Recombinant JMJD2E, FDH-coupled NADH fluorescence (FDH is formaldehyde dehydrogenase). Potency, µM (highest dose often 56.8 µM), for the others: top-dose activity change, negative = inhibition, actives largely listed as inhibitors. hit rate 93% among 140
FDH inh: blocks Pseudomonas putida formaldehyde dehydrogenase, flagging JMJD2E artifacts. shares compounds with JMJD2A Tudor inh. FDH enzyme assay, NADH fluorescence kinetic. Potency, µM (highest dose often 56.7 µM), without a hit: at the highest dose activity, negative = inhibition, actives largely listed as inhibitors. hit rate 10% among 140. AID 2680
JMJD2E MALDI inh: blocks demethylation by human JMJD2E in a MALDI-TOF-MS assay | Potency, µM, hits mostly inhibitors | shares compounds with JMJD2A Tudor inh | AID 2688 | hit rate 90% among 45 | recombinant JMJD2E demethylation, MALDI-TOF-MS;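 active = compounds whose IC50 for blocking JMJD2E demethylation is below 100 µM; inconclusive = dose dependent effect but IC50 above 100 µM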
* marks the source's active call; other numbers are inactive results; [ ] = remark or other dose. Hits are enriched below; roughly 8.7% of the tested compounds scored in any of these assays. Unless noted, calls come from the whole dose curve; as a rule, active = well fitted curve in the direction sought with a large enough effect; inconclusive = small, poorly fitted or top-dose-only effect, or another doubt; inactive = no such curve, though single readings can be large; an effect the other way counts as inactive or inconclusive.

Results for O=C(Nc1cccc(-c2nc3cc(Cl)ccc3o2)c1)c1ccccc1F ?
ALOX12 inh: 13.6%

Results for CCc1nnc(NC(=O)c2cccc(S(=O)(=O)N3CC(c4ccccc4)CC3=O)c2)s1 (stereo not drawn) ?
BAZ2B block: 10.8%; Sfp inh: 23.0%; JMJD2A Tudor inh: -11.3%; ALOX12 inh: 6.1%[57.4 µM]; HP1b chromo inh: 43.8%; G9a block: -0.6%

Results for Cc1ccc(NCc2ccc(O)c3ncccc23)c(F)c1 ?
JMJD2A Tudor inh: 17.8µM*; JMJD2E inh-1: 0.708µM*; JMJD2E inh-2: 8.13µM*; FDH inh: -9.1%; JMJD2E MALDI inh: 11.3*

What do the screens show for `C[C@H]1[C@@H]2[C@@H](O)C([C@H](C)C(=O)N3CCCC3)CC[C@@]2(C)CC[C@@H]1NC(=O)Nc1cccc(F)c1` (stereo partly drawn)?
ALOX12 inh: 0.7%

What do the screens show for `CN(C)c1ccc(-c2cc(O)c3ncccc3c2)cc1`?
BAZ2B block: 1.4%; JMJD2A Tudor inh: inconclusive; ALOX12 inh: -5.6%; HP1b chromo inh: 27.7%; G9a block: -4.1%[12.7 µM]; JMJD2E inh-1: 16.2µM*; JMJD2E inh-2: 16.2µM*; FDH inh: -9.1%

Results for CN1CCN(C2CCN(Cc3ccc(O)c4ncccc34)CC2)CC1 ?
BAZ2B block: 8.91µM*; JMJD2A Tudor inh: 44.7µM*; ALOX12 inh: inconclusive; HP1b chromo inh: -6.1%; G9a block: -43.2%[2.33 µM]; JMJD2E inh-1: 3.16µM*; JMJD2E inh-2: 3.16µM*; FDH inh: -9.1%

What do the screens show for `CN(C)c1cnc2c(O)cccc2c1`?
JMJD2E inh-1: 20.4µM*; JMJD2E inh-2: 18.2µM*; FDH inh: -27.3%

How did Oc1ccc(CNCc2ccccc2F)c2cccnc12 do in these assays?
JMJD2A Tudor inh: 25.1µM*; JMJD2E inh-1: 6.46µM*; JMJD2E inh-2: inconclusive; FDH inh: -18.2%; JMJD2E MALDI inh: 21.2*

How did Oc1cc(-c2ccc(N3CCCCC3)nc2)cc2cccnc12 do in these assays?
BAZ2B block: 8.6%; JMJD2A Tudor inh: -27.8%; HP1b chromo inh: 58.3%; G9a block: -2.8%[12.7 µM]; JMJD2E inh-1: 25.7µM*; JMJD2E inh-2: 31.6µM*; FDH inh: -72.7%

Results for Oc1cc(-c2ccncc2)cc2cccnc12 ?
BAZ2B block: 2.82µM*; JMJD2A Tudor inh: 44.7µM*; ALOX12 inh: inconclusive; HP1b chromo inh: 47.2%; G9a block: 10.5%[12.7 µM]; JMJD2E inh-1: 32.4µM*; JMJD2E inh-2: 15.8µM*; FDH inh: -27.3%; JMJD2E MALDI inh: 23.2*

What do the screens show for `COC(=O)C1(NC(=O)c2c(F)cccc2Cl)CCCCC1`?
ALOX12 inh: 0.5%

How did O=C(O)c1cc(Br)c(O)c2ncccc12 do in these assays?
JMJD2E inh-1: 0.0073µM*; JMJD2E inh-2: inconclusive; FDH inh: -18.2%

Results for CCOc1ccc2c(C)c(-c3ccccc3)c(=O)oc2c1 ?
ALOX12 inh: 45.0%

How did Cc1cnc2c(O)cccc2c1 do in these assays?
JMJD2E inh-1: inconclusive; JMJD2E inh-2: inconclusive; FDH inh: 0.0%

Results for Nc1ccc2nc3c(=O)n(CCc4ccccc4)c(=O)[nH]c3nc2c1 ?
BAZ2B block: 6.5%; Sfp inh: -18.1%; JMJD2A Tudor inh: -0.4%; ALOX12 inh: -24.0%; HP1b chromo inh: 25.5%

What do the screens show for `COc1ccc(S(=O)(=O)N2CCN(C)CC2)cc1`?
BAZ2B block: -7.0%; Sfp inh: 15.8%; JMJD2A Tudor inh: -21.3%; ALOX12 inh: 36.8%; HP1b chromo inh: 25.2%; G9a block: 11.6%[59 µM]

Results for CN1CC(=O)N2CCN(C(=O)Cn3nnc4ccccc4c3=O)CC2C1=O (stereo not drawn) ?
ALOX12 inh: 24.3%

Results for CN(C)CCCNC(=O)c1ccc(-c2cc(O)c3ncccc3c2)cc1 ?
BAZ2B block: 7.08µM*; JMJD2A Tudor inh: 20µM*; ALOX12 inh: -17.8%; HP1b chromo inh: -33.1%; G9a block: 4.8%[12.7 µM]; JMJD2E inh-1: 32.4µM*; JMJD2E inh-2: 15.8µM*; FDH inh: 0.0%

Results for COc1ccccc1CNC(=O)c1ccc(C(C)(C)C)cc1 ?
ALOX12 inh: 10.5%

How did CC(C)CC(=O)N1CCCN(S(C)(=O)=O)c2ccccc21 do in these assays?
ALOX12 inh: 40.0%

How did CCC1CSC(Nc2ccc(C)cc2)=N1 (stereo not drawn) do in these assays?
ALOX12 inh: -18.1%

What do the screens show for `Oc1ccc(CCc2c(F)cccc2F)c2cccnc12`?
JMJD2A Tudor inh: -18.4%; JMJD2E inh-1: 8.13µM*; JMJD2E inh-2: 12.9µM*; FDH inh: 0.0%; JMJD2E MALDI inh: 39.4*

Results for Cc1ccc(S(=O)(=O)NNC(=O)c2cccc(O)c2)cc1 ?
BAZ2B block: -0.4%; Sfp inh: 4.0%; JMJD2A Tudor inh: -18.2%; ALOX12 inh: -0.3%; HP1b chromo inh: 38.5%; G9a block: -1.4%

Results for COC(=O)[C@@H]1C2CC3c4[nH]c5cc(OC)ccc5c4CCN3CC2C[C@H](OC(=O)c2cc(OC)c(OC)c(OC)c2)C1OC (stereo partly drawn) ?
Sfp inh: -16.5%; G9a block: inconclusive

How did OCc1cn(Cc2ccc(O)c3ncccc23)cn1 do in these assays?
BAZ2B block: 1µM*; G9a block: -21.2%[12.7 µM]; JMJD2E inh-1: 11.2µM*; JMJD2E inh-2: 11.2µM*; FDH inh: -9.1%

What do the screens show for `CCCn1c(SCc2ccc(C(=O)OC)o2)nc2ccccc2c1=O`?
BAZ2B block: 14.9%; Sfp inh: -7.8%; JMJD2A Tudor inh: 42.5%; ALOX12 inh: -18.0%; HP1b chromo inh: 63.1%; G9a block: 47.4%

Results for Cc1cccc(N(C)C(=O)Cn2c(=O)n(-c3cccc(C)c3)c(=O)c3c2cc(C)n3C)c1 ?
ALOX12 inh: 40.7%

How did CN1CCN(Cc2cc(COCc3ccccc3)c3cccnc3c2O)CC1 do in these assays?
BAZ2B block: 10µM*; Sfp inh: -0.8%; JMJD2A Tudor inh: 17.8µM*; ALOX12 inh: 0.0%; HP1b chromo inh: 4.4%; G9a block: inconclusive; JMJD2E inh-1: 6.31µM*; JMJD2E inh-2: 6.31µM*; FDH inh: -27.3%

What do the screens show for `Oc1cccc2cc(C3CC3)cnc12`?
JMJD2E inh-1: 20.4µM*; JMJD2E inh-2: 20.4µM*; FDH inh: -18.2%

Results for Clc1ccc(SCCCCn2cncn2)cc1 ?
BAZ2B block: -3.6%; Sfp inh: 20.0%; JMJD2A Tudor inh: -2.2%; ALOX12 inh: -2.8%; HP1b chromo inh: 31.9%; G9a block: 6.4%[12.7 µM]
